Test results reported in PubChem BioAssay (NCI).
Compounds without any hit were thinned out: in the full panel of roughly 83,000, 20% have a hit.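 48-hour exposure, single concentration, 96-well plates; percent growth endpoint where 0 means no net growth. Active: below 10.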 Unmarked numbers belong to inactive results. Calls of active or inactive are those of the source.

Test system: HL-60(TB) leukemia
Assay: NCI-60 one-dose screen, 48 h (100 = growth as untreated, 0 = no growth, -100 = all killed)
Settings: 10 µM unless noted

SMILES	growth
COc1cc(/C=C2\C(=O)Nc3ccccc32)ccc1OCc1ccc(Cl)cc1	113%
COc1cc(/C=C/C(=O)c2ccc(C(F)(F)F)cc2)ccc1Oc1nc(NCCO)nc(N2CCOCC2)n1	53.4%
C=CCn1c(SCC(=O)Nc2ccc(C(=O)/C=C/c3ccc(Br)cc3)cc2)nnc1-c1c[nH]c2ccccc12	84.3%
NS(=O)(=O)Oc1ccc2nc(Nc3ccc(F)c(F)c3)ccc2c1	71.3%
COc1cc(-c2nn(C(C)(C)C)cc2-c2ccnc(NCCCNS(=O)(=O)c3ccc(F)cc3)n2)ccc1Cl	101%
CN1CCN(c2ccc3c(C(N)=O)c(NC(=O)c4ccc(C(C)(C)C)cc4)sc3c2)CC1	28.5%
COc1cc(-c2nc3ccc(-c4nnc(SCC(=O)Nc5ccc(C(=O)/C=C/c6ccc(Cl)cc6)cc5)o4)cc3[nH]2)cc(OC)c1OC	92.5%
C#CCOc1cccc(-c2nc(N)nc(Nc3ccccc3SSc3ccccc3Nc3nc(N)nc(-c4cccc(OCC#C)c4)n3)n2)c1	23.7%
CCn1c2ccccc2c2cc(-n3nncc3-c3ccccc3)ccc21	3.73% (active)
COc1cc(C(=O)C[n+]2ccc3ccccc3c2)cc(OC)c1OC	92.7%
CC(C)(O)c1cncc(-c2ccc3ncnc(NCc4ccccc4)c3c2)c1	105%
c1ccc(-c2cn3c(-c4c[nH]c5ccccc45)csc3n2)cc1	56%
O=c1c2c(O)cccc2oc2c3c(cc(O)c12)O[C@H]1OC=C[C@@H]31	89.7%
